Screens: PubChem, Buhrlage Lab, Dana-Farber Cancer Institute and Novartis Institutes for BioMedical Research (Cambridge, Mass)
USP30 block = human USP30 deubiquitinase inhibition | Q70CQ3 | purified USP30, Ub-rhodamine cleavage fluorescence | inhibition, % at 25 µM | actives 5.3% (n = 47,000)
USP17 block = human USP17-like deubiquitinase inhibition. A8MUK1. purified USP17, Ub-rhodamine cleavage fluorescence, 3 h. inhibition, % at 50 µM. actives 6.5% (n = 47,000). AID 1645855
Target sequence (A8MUK1 whole entry, looked up): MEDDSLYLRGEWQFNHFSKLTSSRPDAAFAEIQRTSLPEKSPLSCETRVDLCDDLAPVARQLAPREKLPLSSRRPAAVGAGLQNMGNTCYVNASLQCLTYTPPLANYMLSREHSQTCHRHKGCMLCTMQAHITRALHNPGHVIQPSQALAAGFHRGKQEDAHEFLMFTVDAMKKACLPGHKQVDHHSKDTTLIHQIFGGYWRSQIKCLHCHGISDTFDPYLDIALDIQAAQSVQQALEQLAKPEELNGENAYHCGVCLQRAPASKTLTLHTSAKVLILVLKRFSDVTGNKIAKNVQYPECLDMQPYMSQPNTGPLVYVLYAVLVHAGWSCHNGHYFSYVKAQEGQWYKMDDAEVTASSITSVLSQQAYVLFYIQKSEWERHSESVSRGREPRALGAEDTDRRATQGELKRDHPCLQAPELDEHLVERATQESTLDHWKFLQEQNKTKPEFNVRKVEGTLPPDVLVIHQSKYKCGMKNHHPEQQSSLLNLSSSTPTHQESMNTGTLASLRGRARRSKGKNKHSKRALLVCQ
USP28 block = blocks human USP28 ubiquitin-rhodamine cleavage; Q96RU2; purified USP28, Ub-rhodamine cleavage fluorescence, 30 min; inhibition, % at 25 µM; actives 3% (n = 47,000); AID 1645857
* hit, by the source's call; . = no result shown. Only some compounds are listed: those with a hit (about 11% of all), similar ones and a draw of the others. Cut-off read from the data, not from the text of the source: active = inhibition above about 30%; inactive = the rest.

SMILES | USP30 block | USP17 block | USP28 block
C[C@H](NC(=O)Cc1ccccc1F)c1nc2cc(-c3ccc(F)cc3)ncn2n1 | 34.8* | 24.7 | 8.4
COc1ccc(S(=O)(=O)NCc2ccc3c(c2)cc(C)n3C)cc1 | -372.5 | -43.9 | -86.7
CCC1CCCCN1CC(=O)Nc1ccc2c(c1)OCCO2 (centres undefined) | -11.6 | 3.4 | 1.1
Cc1cccc(NC(=O)NCCn2cnc3cc(C(=O)N(C)C)ccc32)c1C | -20.4 | -2.3 | -5.5
O=C(CSc1nnc(-c2cccc(Cl)c2)o1)N1CCCc2ccccc21 | 32.3* | 23.4 | 23.3
O=C(COc1ccc(Cl)cc1)Nc1noc(-c2ccccc2)n1 | 69.0* | 4.2 | 57.9*
Cc1cc(C)c(NC(=O)CS(=O)(=O)c2cn(CC(=O)N3CCC(C)CC3)c3ccccc23)c(C)c1 | 12.5 | 2.2 | 6.5
COc1ccc2nc(N3CC(C(=O)N4CCC5(CC4)OCCO5)C3)sc2c1 | -1.0 | -7.9 | -0.1
COc1cccc(NC(=O)Nc2ccc3nc4n(c(=O)c3c2)CCCC4)c1 | 27.3 | 33.9* | 55.2*
CCOc1ccc(NC(=O)c2cnc(Nc3ccc(OC)cc3)c3ccccc23)cc1 | -11.8 | 8.0 | -14.3
COc1ccc(Cn2c(SCc3ccc(C(=O)NCCc4ccccc4)cc3)nc3ccncc32)cc1 | 53.1* | 32.0* | 29.5
C=C(NC(=O)C(=C)NC(=O)c1csc(C2=N[C@@H]3c4csc(n4)[C@H]4NC(=O)c5csc(n5)[C@H]([C@](C)(O)[C@@H](C)O)NC(=O)[C@H]5CSC(=N5)/C(=C/C)NC(=O)C([C@@H](C)O)NC(=O)c5csc(n5)C3(CC2)NC(=O)[C@H](C)NC(=O)C(=C)NC(=O)[C@H](C)NC(=O)C([C@@H](C)CC)N[C@@H]2C=Cc3c(C(C)O)cc(nc3[C@H]2O)C(=O)OC4C)n1)C(N)=O (some centres undefined) | -132.6 | 54.3* | -13.1
CCOc1ccc(-n2c(C)c(C)c3c2ncn2nc(-c4ccccn4)nc32)cc1 | 9.5 | 2.6 | 5.8
COc1ccc(S(=O)(=O)NCc2cccc(-c3nn(C)cc3-c3ccncc3C)c2)cc1 | -6.3 | -2.8 | -0.3
CC1(C)Oc2ccccc2[C@H]2OCC3(CCN(C(=O)c4cccc(-n5cnnc5)c4)CC3)C[C@@H]21 | -1.6 | -4.8 | -5.5
Cc1ccccc1NC1SC(=O)N(Cc2ccc(C(=O)O)cc2)C1=O (centres undefined) | 24.3 | 13.1 | 8.0
CN(Cc1ccccc1)C(=O)c1nnn(-c2ccccc2)n1 | 6.0 | -2.3 | 0.6
Cc1ccc(NC(=O)c2ccccc2N2C(=O)N3CCc4c([nH]c5ccccc45)[C@@]3(C)C2=O)cc1C | -28.9 | -3.8 | -8.6
O=C(CCn1c(=O)c2ccccc2n(CC(=O)OCc2ccccc2)c1=O)NCc1ccc2c(c1)OCO2 | 26.2 | 28.3 | 8.9
Cc1sc(NC(=O)Cn2nnc3ccccc32)nc1-c1ccc2c(c1)CCN2C(=O)c1ccccc1F | 3.3 | 14.4 | -3.8
O=C(CS(=O)(=O)c1[nH]c(-c2ccc(F)cc2)nc1-c1ccccc1)Nc1ccc(F)cc1 | -17.5 | 0.1 | -1.0
CCOc1ccc(-n2nnnc2CNC(=O)NCc2ccccc2)cc1 | -14.8 | -3.5 | -0.2
C[C@@H]1OC2=C(C(=O)c3cccc(O)c3C2=O)[C@H](O)[C@@H]1O | 6.4 | 80.3* | 71.1*
O=C(Nc1cc(-c2cccnc2)no1)c1ccc(F)c(F)c1 | -101.8 | 64.5* | 37.9*
COc1ccccc1C1CCN(Cc2c(C)[nH]c3ccccc23)CC1 | 31.0* | 0.3 | 15.9
SMILES | USP30 block | USP17 block | USP28 block
O=C(c1cc2c(s1)CN(C1CC1)C2)N1CCN(c2ccccn2)CC1 | 5.1 | 40.4* | 2.3
COc1ccc(CNC(=O)c2cccc(S(=O)(=O)Nc3ccc(F)cc3)c2)cc1 | 5.0 | 4.2 | 13.6
c1csc(-c2csc(-c3ccc4c(c3)OCCO4)n2)c1 | -11.7 | -5.6 | 8.0
Nc1ccc2oc(-c3cccc(-c4nc5cc(N)ccc5o4)n3)nc2c1 | 68.3* | 52.9* | 47.9*
Cn1nccc1C(=O)NCc1cnc(C2CCCCO2)nc1 (centres undefined) | 5.5 | 2.3 | 9.3
Cc1cccc(NC(=O)Cc2nnc(-c3ccc4ncccc4c3)o2)c1 | -27.7 | -4.8 | -7.3
COc1ccc(CNC(=O)c2ccc(S(=O)(=O)Nc3ccccc3F)cc2)cc1 | 31.0* | 24.6 | 10.9
O=C(Cn1c(=O)n(-c2ccccc2)c(=O)c2ccc(C(=O)NCc3ccc4c(c3)OCO4)cc21)NCCC1=CCCCC1 | 55.6* | 32.9* | 41.2*
O=C(Cn1c(=O)n(Cc2ccco2)c(=O)c2ccc(Cl)cc21)NCC1CCCO1 (centres undefined) | 13.6 | 8.6 | 14.7
Cc1cccc(NC(=O)c2cn(CC(=O)NC3CCCC3)c3nc(C)ccc3c2=O)c1 | 0.2 | 47.7* | -0.4
CCC(C)NC(=O)Cn1cc(-c2nnc(CN3CCC(C)CC3)o2)c2ccccc21 (centres undefined) | 36.1* | 7.3 | 16.5
O=C(/C=C/c1ccc2c(c1)OCO2)NCCCn1ccnc1 | 27.3 | 3.2 | 15.6
COc1ccc2c3c(c(=O)oc2c1)CN(C(=O)Nc1ccc(F)cc1F)CC3 | -22.3 | -10.1 | -13.3
CN(c1ccccc1)S(=O)(=O)c1cccc(NC(=O)Cn2ccc(C(F)(F)F)n2)c1 | -24.2 | -0.9 | 3.8
CC1CCN(c2ccc3nnc(CCC(=O)NCc4cccnc4)n3n2)CC1 | 0.7 | -0.1 | -10.3
CCS(=O)(=O)N1Cc2ccccc2C2(CCNCC2)C1 | 6.6 | -9.9 | 11.7
